# Results taken from PubChem BioAssay (NCATS).
# Results filed as inconclusive are left out. The source made the active and inactive calls. Unless noted, the call rests on the fitted dose curve.
# Key:
# [1] = qHTS Assay for Lipid Storage Modulators (AID 1519); conditions: Drosophila S3 cells, BODIPY lipid droplet/cell ratio, laser cytometry, cells loaded with oleic acid; on activity change, negative = inhibition: on the % scale 0 is the no-effect control and ±100 the full control effect
# Method in brief: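 Cells seeded at 5,000 per well were treated with compounds over a concentration series and loaded with oleic acid (400 uM, as added). Lipid droplet fluorescence (488 nm excitation, 500-530 nm channel) was read by laser-scanning cytometry and normalized to 20 uM Triacsin C.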
# [2] = Validation of Assay for Modulators of Lamin A Splicing (AID 1459; active means well fitted curve in the direction sought with a large enough effect in the signal ratio; the % refers to the signal ratio;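 further: cells exposed to compound for two days before reading; 0% is about no effect; ratio rise marks activators and ratio drop marks inhibitors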); conditions: Lamin A splicing dual RFP/GFP fluorescence reporter; series mostly up to 9.22 µM
# Method in brief: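 Dual-reporter HeLa S3 line (lamin A-EGFP minigene, DsRed2) treated with compounds 48 hrs, 0.5% DMSO final. Endpoint: EGFP/DsRed2 total intensity ratio from laser-scanning microplate cytometry.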
# [3] = biological target: DNA repair nuclease/redox regulator APEX1 (Homo sapiens) (UniProt P27695); assay: qHTS Validation Assay for Inhibitors of the Human Apurinic/apyrimidinic Endonuclease 1 (APE1) (AID 1705; active means well fitted curve in the direction sought with a large enough effect; an effect the other way counts as inactive or inconclusive;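 further: TAMRA fluorescence gain over two minutes as APE1 cuts a quenched THF abasic duplex; on the % scale 0 is the no-effect control and ±100 the full control effect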); conditions: purified APE1 endonuclease activity, fluorescence, titration; series mostly up to 57.1 µM
# DNA repair nuclease/redox regulator APEX1 (Homo sapiens), sequence (P27695 whole entry, looked up): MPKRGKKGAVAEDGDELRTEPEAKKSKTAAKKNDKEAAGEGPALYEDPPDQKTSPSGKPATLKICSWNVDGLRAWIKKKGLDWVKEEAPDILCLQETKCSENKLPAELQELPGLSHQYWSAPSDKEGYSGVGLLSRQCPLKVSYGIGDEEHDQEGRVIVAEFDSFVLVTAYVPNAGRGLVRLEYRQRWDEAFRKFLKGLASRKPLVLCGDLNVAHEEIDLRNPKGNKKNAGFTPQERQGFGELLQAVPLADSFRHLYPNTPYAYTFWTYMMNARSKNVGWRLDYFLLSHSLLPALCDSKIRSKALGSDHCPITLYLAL
# Method in brief: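 Substrate: 50 nM final fluorophore/quencher THF-abasic duplex. Enzyme preincubated with compounds 15 min, RT. Progress derived from fluorescence difference, third minus first kinetic read.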
# [4] = biological target: Ferritin light chain (Equus caballus) (UniProt P02791); assay: qHTS Validation Assay for Identification of Novel General Anesthetics (AID 2323; active means well fitted curve in the direction sought with a large enough effect; an effect the other way counts as inactive or inconclusive; further: on the % scale 0 is the no-effect control and ±100 the full control effect); conditions: horse apoferritin, anesthetic-site fluorescent probe displacement; series mostly up to 76.9 µM
# Ferritin light chain (Equus caballus), sequence (P02791 2-175 limits assumed): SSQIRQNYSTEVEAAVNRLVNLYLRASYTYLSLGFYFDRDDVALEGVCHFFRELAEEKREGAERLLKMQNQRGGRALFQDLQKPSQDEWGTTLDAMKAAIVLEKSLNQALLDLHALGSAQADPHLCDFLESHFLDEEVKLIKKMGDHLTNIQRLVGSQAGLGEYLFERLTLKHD
# Method in brief: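 Normalized fluorescence response, scaled between free 1-AMA and 1-AMA/apoferritin complex, fitted to a four-parameter Hill equation for concentration-effect values. Binding mix: 10 uM horse-spleen apoferritin, 50% saturated 1-AMA in PBS; read 380/535 nm after 10 min.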
# [5] = biological target: ATP-dependent DNA helicase Q1 (Homo sapiens) (UniProt P46063); assay: qHTS Validation Assay for Inhibitors of RecQ-Like Dna Helicase 1 (RECQ1) (AID 2353; active means well fitted curve in the direction sought with a large enough effect; an effect the other way counts as inactive or inconclusive;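 further: plate controls were DMSO vehicle for no effect and enzyme-free control for full effect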); conditions: recombinant RECQ1 helicase DNA unwinding assay; series mostly up to 25.6 µM
# ATP-dependent DNA helicase Q1 (Homo sapiens), sequence (P46063 whole entry, looked up): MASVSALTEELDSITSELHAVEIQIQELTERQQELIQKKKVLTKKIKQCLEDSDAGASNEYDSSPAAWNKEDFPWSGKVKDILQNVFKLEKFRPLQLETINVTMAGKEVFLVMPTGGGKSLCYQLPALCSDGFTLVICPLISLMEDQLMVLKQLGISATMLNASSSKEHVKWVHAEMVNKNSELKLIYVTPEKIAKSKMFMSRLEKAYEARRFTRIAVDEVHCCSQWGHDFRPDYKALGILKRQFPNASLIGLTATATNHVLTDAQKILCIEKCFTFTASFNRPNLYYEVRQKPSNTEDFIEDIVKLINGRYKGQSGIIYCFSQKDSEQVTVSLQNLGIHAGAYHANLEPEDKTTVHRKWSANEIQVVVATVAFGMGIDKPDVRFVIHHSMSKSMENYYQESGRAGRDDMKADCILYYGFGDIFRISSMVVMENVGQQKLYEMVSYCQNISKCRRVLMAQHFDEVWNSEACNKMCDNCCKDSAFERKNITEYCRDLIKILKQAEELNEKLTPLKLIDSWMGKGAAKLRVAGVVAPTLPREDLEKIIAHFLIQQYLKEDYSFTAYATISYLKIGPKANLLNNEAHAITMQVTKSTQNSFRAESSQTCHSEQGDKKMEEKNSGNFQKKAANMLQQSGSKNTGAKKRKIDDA
# Method in brief: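 50 nM RECQ1T1 preincubated 15 min with compound in Tris pH 8.0 buffer with MgCl2, DTT, Tween-20 and 2.5 ug/ml poly(dI-dC); started with 200 nM TAMRA/BHQ-2 forked duplex and 2 mM ATP. Unwinding read as fluorescence (525/598 nm), two reads 2 h apart.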
# [6] = biological target: RecQ-like DNA helicase BLM (Homo sapiens) (UniProt P54132); assay: qHTS Validation Assay for Inhibitors of Bloom's syndrome helicase (BLM) (AID 2364; active means well fitted curve in the direction sought with a large enough effect; an effect the other way counts as inactive or inconclusive;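 further: plate controls were DMSO vehicle for no effect and enzyme-free control for full effect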); conditions: BLM helicase DNA unwinding, fluorescence, in vitro; series mostly up to 57.1 µM
# RecQ-like DNA helicase BLM (Homo sapiens), sequence (P54132 whole entry, looked up): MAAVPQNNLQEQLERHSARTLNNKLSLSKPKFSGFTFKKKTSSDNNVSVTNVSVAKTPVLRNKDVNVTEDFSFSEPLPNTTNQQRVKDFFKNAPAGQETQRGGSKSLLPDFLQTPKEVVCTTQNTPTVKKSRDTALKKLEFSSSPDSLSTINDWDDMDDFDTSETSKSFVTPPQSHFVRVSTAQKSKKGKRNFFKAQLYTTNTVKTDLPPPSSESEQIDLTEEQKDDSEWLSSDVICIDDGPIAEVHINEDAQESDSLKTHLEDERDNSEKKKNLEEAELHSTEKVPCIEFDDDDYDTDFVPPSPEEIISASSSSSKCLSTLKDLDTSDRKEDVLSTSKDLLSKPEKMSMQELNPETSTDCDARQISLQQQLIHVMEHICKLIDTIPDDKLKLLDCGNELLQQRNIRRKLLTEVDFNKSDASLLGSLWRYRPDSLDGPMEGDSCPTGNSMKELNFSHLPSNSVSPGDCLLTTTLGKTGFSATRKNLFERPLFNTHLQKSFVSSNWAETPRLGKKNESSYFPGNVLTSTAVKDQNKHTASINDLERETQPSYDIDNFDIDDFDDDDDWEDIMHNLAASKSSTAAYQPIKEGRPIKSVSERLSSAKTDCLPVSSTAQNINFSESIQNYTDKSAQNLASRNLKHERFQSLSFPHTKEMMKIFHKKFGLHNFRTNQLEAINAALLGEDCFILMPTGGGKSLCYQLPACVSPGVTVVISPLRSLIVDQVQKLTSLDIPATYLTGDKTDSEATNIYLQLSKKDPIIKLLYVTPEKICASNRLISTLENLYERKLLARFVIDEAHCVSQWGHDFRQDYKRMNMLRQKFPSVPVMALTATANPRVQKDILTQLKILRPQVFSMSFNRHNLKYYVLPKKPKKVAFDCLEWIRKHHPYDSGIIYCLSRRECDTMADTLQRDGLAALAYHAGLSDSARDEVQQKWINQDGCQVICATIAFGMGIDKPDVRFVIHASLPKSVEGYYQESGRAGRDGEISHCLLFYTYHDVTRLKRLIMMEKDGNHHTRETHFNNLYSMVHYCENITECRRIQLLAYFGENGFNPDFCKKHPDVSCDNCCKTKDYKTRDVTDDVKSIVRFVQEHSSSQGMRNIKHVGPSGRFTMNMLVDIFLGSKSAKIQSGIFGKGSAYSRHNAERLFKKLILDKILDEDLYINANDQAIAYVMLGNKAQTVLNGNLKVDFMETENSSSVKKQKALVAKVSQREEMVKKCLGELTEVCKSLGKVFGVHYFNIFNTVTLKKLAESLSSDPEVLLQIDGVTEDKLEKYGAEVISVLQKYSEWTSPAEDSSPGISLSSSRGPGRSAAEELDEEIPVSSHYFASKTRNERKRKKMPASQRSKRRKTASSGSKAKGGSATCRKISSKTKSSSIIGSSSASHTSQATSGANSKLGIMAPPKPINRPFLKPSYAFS
# Method in brief: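 Forked 20-bp duplex substrate (200 nM, TAMRA/BHQ-2) plus 2 mM ATP added after 15 min compound preincubation with 50 nM enzyme, pH 8.0, poly(dI-dC) 2.5 ug/ml. Strand separation followed by fluorescence (525/598 nm) over 2 h, normalized to enzyme-free and DMSO controls.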
# [7] = Cytometric Cell-Based qHTS for Inhibitors of the mTORC1 Signaling Pathway in MEF (Tsc2-/-, p53-/-) Cells (AID 2660; active means well fitted curve in the direction sought with a large enough effect; an effect the other way counts as inactive or inconclusive;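 further: percent of cells above a phospho-rpS6 to PI ratio cutoff in each well; plate controls were DMSO for no effect and rapamycin for full effect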); conditions: mTORC1 pathway cytometry; series mostly up to 38.3 µM
# Method in brief: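 Tsc2-/-, p53-/- MEFs (empty vector) exposed to compound 24 h at 37 C, fixed, stained with Alexa-488 anti-phospho-rpS6 Ser235/236 and propidium iodide. Acumen laser scanning; phospho-S6/PI ratio thresholded against 7.5 nM rapamycin, reported as % positive cells.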
# [8] = High Content Imaging Cell-Based qHTS for Inhibitors of the mTORC1 Signaling Pathway in MEF (Tsc2-/-, p53-/-) Cells (AID 2666; active means well fitted curve in the direction sought with a large enough effect; an effect the other way counts as inactive or inconclusive;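 further: percent of cells scored positive for phospho-rpS6 Ser235/236 immunostaining by imaging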); conditions: at 38.3 µM (top of the series)
# Method in brief: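 Cells were plated, dosed with compound after 24 hrs, and incubated another 24 hrs at 37 degree Celsius. Fixed cells were immunostained for phospho-rpS6 Ser235/236 and counterstained, and the normalized signal was scored as % active cells against rapamycin and DMSO controls.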
# [9] = High Content Imaging Cell-Based qHTS for Inhibitors of the mTORC1 Signaling Pathway in MEF Cells (AID 2667; active means well fitted curve in the direction sought with a large enough effect; an effect the other way counts as inactive or inconclusive;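 further: Tsc2-/- p53-/- MEFs stably re-expressing wild-type Tsc2 exposed 24 h; plate controls were DMSO wells for no effect and rapamycin control wells for full effect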); conditions: series mostly up to 38.3 µM
# Method in brief: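 Immunofluorescence for rpS6 phosphorylation in MEFs of Tsc2-/-, p53-/- background rescued with WT Tsc2. Compound exposure lasted 24 hrs. Inhibition was scored against rapamycin-treated control wells.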
# [10] = measured here: cell count channel max response
# [11] = measured here: lipid channel max response
structure (smiles),measurement,setting,value
CCCC(=O)Nc1ncnc2c1ncn2C1OC2COP(=O)(O)OC2C1OC(=O)CCC (stereo not drawn),"activity change, negative = inhibition",[1]; at 57.5 µM (top of the series),10.5% (inactive)
same,max response,[1]; [10],15.6%
same,max response,[1]; [11],29.9%
CCN(CC)Cc1cc(Nc2ccnc3cc(Cl)ccc23)ccc1O,"activity change, negative = inhibition",[1]; at 25.7 µM (top of the series),-2.24% (inactive)
same,max response,[1]; [10],-18.5%
same,max response,[1]; [11],-20.7%
CC1(C)S[C@@H]2[C@H](NC(=O)[C@@H](NC(=O)N3CCNC3=O)c3ccccc3)C(=O)N2[C@H]1C(=O)O,"activity change, negative = inhibition",[1]; at 25.7 µM (top of the series),-1.89% (inactive)
same,max response,[1]; [10],-12.9%
same,max response,[1]; [11],-11.6%
CCCC(=O)Nc1ncnc2c1ncn2[C@@H]1O[C@@H]2COP(=O)(O)O[C@H]2[C@H]1OC(=O)CCC,"activity change, negative = inhibition",[1]; at 57.5 µM (top of the series),1.77% (inactive)
same,max response,[1]; [10],-7.18%
same,max response,[1]; [11],-6.01%
Cc1cn([C@H]2C[C@H](O)[C@@H](CO)O2)c(=O)[nH]c1=O,"activity change, negative = inhibition",[1]; at 57.5 µM (top of the series),-2.02% (inactive)
same,max response,[1]; [10],-24%
same,max response,[1]; [11],-24.4%
Cc1c(C)c2c(c(C)c1O)CC[C@@](C)(CCC[C@@H](C)CCC[C@@H](C)CCCC(C)C)O2,"activity change, negative = inhibition",[1]; at 25.7 µM (top of the series),-2.72% (inactive)
same,max response,[1]; [10],2.07%
same,max response,[1]; [11],-0.999%
Cc1c(C)c2c(c(C)c1O)CC[C@@](C)(CCC[C@H](C)CCC[C@H](C)CCCC(C)C)O2,"activity change, negative = inhibition",[1]; at 57.5 µM (top of the series),0.911% (inactive)
same,max response,[1]; [10],-14.2%
same,max response,[1]; [11],-14.3%
CN1Cc2c(N)cccc2C(c2ccccc2)C1 (stereo not drawn),outcome,[2],inactive
same,"activity change, negative = inhibition",[1]; at 57.5 µM (top of the series),0.643% (inactive)
same,max response,[1]; [10],11.3%
same,max response,[1]; [11],9.26%
same,outcome,[3],inactive
same,outcome,[4],inactive
same,outcome,[5],inactive
same,outcome,[6],inactive
same,outcome,[7],inactive
same,outcome,[8],inactive
same,outcome,[9],inactive
C=CCSSSCC=C,"activity change, negative = inhibition",[1]; at 57.5 µM (top of the series),6.54% (inactive)
same,max response,[1]; [10],-4.64%
same,max response,[1]; [11],3.63%
C[C@@H]1CCC2[C@@H](C)[C@@H](O)O[C@@H]3O[C@@]4(C)CC[C@@H]1[C@@]23OO4 (stereo partly drawn),"activity change, negative = inhibition",[1]; at 57.5 µM (top of the series),-0.729% (inactive)
same,max response,[1]; [10],14.2%
same,max response,[1]; [11],15.2%
CCOc1ccc2c(c1)C(C)=CC(C)(C)N2,"activity change, negative = inhibition",[1]; at 25.7 µM (top of the series),-15.7% (inactive)
same,max response,[1]; [10],-17.3%
same,max response,[1]; [11],-29.2%
O=c1ccn([C@@H]2O[C@H](CO)[C@@H](O)[C@H]2O)c(=O)[nH]1,"activity change, negative = inhibition",[1]; at 57.5 µM (top of the series),1.01% (inactive)
same,max response,[1]; [10],-6.37%
same,max response,[1]; [11],-5.71%
CC1=C(/C=C/C(C)=C/C=C/C(C)=C/C=C/C=C(C)/C=C/C=C(C)/C=C/C2=C(C)C(=O)CCC2(C)C)C(C)(C)CCC1=O,"activity change, negative = inhibition",[1]; at 57.5 µM (top of the series),5.18% (inactive)
same,max response,[1]; [10],20.9%
same,max response,[1]; [11],28.3%
OCc1ccccc1O[C@@H]1O[C@H](CO)[C@@H](O)[C@H](O)[C@H]1O,"activity change, negative = inhibition",[1]; at 57.5 µM (top of the series),-1.43% (inactive)
same,max response,[1]; [10],-14.9%
same,max response,[1]; [11],-16.3%
O=C(O)CN(CCN(CC(=O)O)CC(=O)O)CC(=O)O,"activity change, negative = inhibition",[1]; at 57.5 µM (top of the series),6.6% (inactive)
same,max response,[1]; [10],-1.95%
same,max response,[1]; [11],6.6%
